In PubChem BioAssay (NCATS):
Inconclusive results are not listed. Calls of active or inactive are those of the source. Calls follow the shape of the dose curve; as a rule, active = well fitted cell-killing curve with a large enough effect; inconclusive = small, poorly fitted or top-dose-only effect, or effect the other way; inactive = flat fitted curve, though single readings scatter.

What was measured:
Experiment in all cases: Primary qHTS to identify gynecologic anti-cancer compounds using libraries of approved drugs and bioactive compounds (AID 1345084); also: nearly all actives have a fitted effect of over 55% in size
[1] = test system: C33A; details: Gynecologic cancer cell panel viability, ATPlite luminescence, 48 h; series mostly up to 57.5 µM
Summary of the method: (§1)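 ATP-based viability (ATPlite), 1,000 cells/well, 16 h pre-incubation, 48 h compound at 37 C, 5% CO2, 15 min RT before read.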

[2] = test system: CAOV3; details: Gynecologic cancer cell panel viability, ATPlite luminescence, 48 h; series mostly up to 57.5 µM
Summary of the method: as §1

[3] = test system: CASKI; details: Gynecologic cancer cell panel viability, ATPlite luminescence, 48 h; series mostly up to 57.5 µM
Summary of the method: as §1

[4] = test system: Es-2; details: Gynecologic cancer cell panel viability, ATPlite luminescence, 48 h; series mostly up to 57.5 µM
Summary of the method: as §1

[5] = test system: HeLa; details: Gynecologic cancer cell panel viability, ATPlite luminescence, 48 h; series mostly up to 57.5 µM
Summary of the method: as §1

[6] = test system: Hek293T; details: Gynecologic cancer cell panel viability, ATPlite luminescence, 48 h, control line for the selectivity index; series mostly up to 57.5 µM
Summary of the method: as §1

[7] = test system: JEG-3; details: Gynecologic cancer cell panel viability, ATPlite luminescence, 48 h; series mostly up to 57.5 µM
Summary of the method: as §1

[8] = test system: OV90; details: Gynecologic cancer cell panel viability, ATPlite luminescence, 48 h; series mostly up to 57.5 µM
Summary of the method: as §1

[9] = test system: PA-1; details: Gynecologic cancer cell panel viability, ATPlite luminescence, 48 h; series mostly up to 57.5 µM
Summary of the method: as §1

[10] = test system: SKOV3; details: Gynecologic cancer cell panel viability, ATPlite luminescence, 48 h; series mostly up to 57.5 µM
Summary of the method: as §1

Measured: Potency

CCC(C)(OC(C)=O)C(=O)O[C@H]1[C@H](OC(C)=O)C[C@@H]2[C@@](C)([C@@H]3C[C@H]4C=CO[C@H]4O3)[C@H](C)C[C@H](OC(C)=O)[C@@]2(COC(C)=O)[C@@]12CO2 (some centres not stated)
inactive: all assays above

C[C@@H]1C(=O)O[C@H]2[C@H](O)[C@@]34[C@@H]5OC(=O)[C@@]3(O[C@@H]3OC(=O)[C@@H](O)[C@@]34[C@H](C(C)(C)C)[C@H]5O)[C@@]12O
inactive: all assays above

C[C@]12CC[C@@H](O)C[C@H]1CC[C@@H]1[C@@H]2CC[C@]2(C)C(=O)CC[C@@H]12
inactive: all assays above

CN1[C@@H]2CC[C@H]1CC(OC(=O)C1C=Nc3ccccc31)C2 (some centres not stated)
inactive: all assays above

CCN1C[C@]2(COC)[C@H](O)C[C@H](OC)[C@]34[C@@H]5C[C@]6(O)[C@H](OC(=O)c7ccccc7)[C@@H]5[C@@](O)([C@H]([C@H](OC)[C@H]23)[C@@H]14)[C@@H](O)[C@@H]6OC
inactive: all assays above

Clc1ccc(N2C[C@H]3CC[C@@H](C2)N3)nn1
inactive: all assays above

CC(C)(O)[C@H]1O[C@H]2CC[C@@]3(C)[C@@](O)(CC[C@H]4Cc5c([nH]c6ccccc56)[C@@]43C)C2=CC1=O
inactive: all assays above

COC1=CC(=O)O[C@@H](CCc2ccccc2)C1
inactive: all assays above

COC(=O)C1(C)CCC(O)C2(C)c3cc(O)c(C(C)C)cc3C(O)C(OC(C)=O)C12 (configuration not stated)
not listed: [9] | [10]
inactive: all other assays above

CC(CCc1ccc(O)cc1)O[C@@H]1O[C@H](CO[C@H]2OC[C@](O)(CO)[C@H]2O)[C@@H](O)[C@H](O)[C@H]1O (some centres not stated)
inactive: all assays above

COc1c(C(C)C)cc2c(c1O)[C@@]1(C(=O)O)CCCC(C)(C)C1CC2 (some centres not stated)
inactive: all assays above

CN[C@H]1[C@H](O)[C@H](O[C@@H]2[C@@H](O)[C@H](O[C@H]3O[C@H]([C@H](C)O)[C@@H](O)[C@H](O)[C@H]3N)[C@@H](N)C[C@H]2N)OC[C@@]1(C)O
inactive: all assays above

CC(C)=C1CC[C@]23CO[C@H](C2)[C@@](O)(C(=O)O)CCC13 (some centres not stated)
inactive: all assays above

C=C[C@H]1CN2CC[C@H]1C[C@@H]2[C@@H](O)c1ccnc2ccccc12
inactive: all assays above

O=C(O)c1ccnc2cc(C(OCCN3CCCCC3)c3ccccc3Cl)[nH]c12 (configuration not stated)
not listed: [10]
inactive: all other assays above

Cc1cn(C[C@H](N)C(=O)O)c(=O)n(Cc2cc(-c3ccccc3)sc2C(=O)O)c1=O
inactive: all assays above
